Reference: PubChem BioAssay (Tox21)
Values without a mark were called inactive. Results filed as inconclusive are left out. Entries that show only a call come without a potency. Activity calls are given as the source filed them. Unless noted, calls come from the whole dose curve; as a rule, active = well fitted curve in the direction sought with a large enough effect in the repeat runs; inconclusive = weak or mixed curves; inactive = no such curve, though single readings can be large; an effect the other way counts as inactive or inconclusive.

Columns and labels:
[1] = biological target: Thyrotropin receptor (Homo sapiens) (UniProt P16473); test: qHTS assay to identify small molecule agonists of the thyroid stimulating hormone receptor (TSHR) signaling pathway (AID 1224843; calls by dose curve; note: nearly all actives have a fitted effect of over 45% in size; note: potency is the fitted concentration of half-maximal effect)
Summary of the method: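 Using 15 concentrations per compound in triplicate, cAMP production was monitored in TSHR-HEK293 cells after 30 min compound incubation at RT; HTRF reagents followed, with fluorescence intensity recorded after 1 h.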

[2] = qHTS assay to identify small molecule agonists of the hypoxia (HIF-1) signaling pathway - cell viability counter screen (AID 1224844; calls by dose curve; note: nearly all actives have a fitted effect of over 50% in size)
Summary of the method: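 CellTiter-Glo luminescence read-out, 30 min RT, taken in the same wells as the beta-lactamase HRE reporter assay; HRE-bla ME-180 cells, 0.5% dialyzed FBS, 17 hr compound treatment at 37C, 5% CO2.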

[3] = qHTS assay to identify small molecule agonists of H2AX (AID 1224845; active = well fitted activation curve with a large enough effect in the signal ratio in the repeat runs, not every such curve was filed as active; the % refers to the signal ratio)
Summary of the method: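 Wild-type CHO-K1 cells plated overnight, then exposed 3 hr at 37C to compounds at 15 concentrations (0.76% DMSO). Lysed, then HTRF anti-pH2AX(S139)-cryptate/anti-H2AX-d2 detection after 24 hr at room temperature; emissions 665 and 620 nm.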

[4] = qHTS assay to identify small molecule agonists of the hypoxia (HIF-1) signaling pathway (AID 1224846; active = well fitted activation curve with a large enough effect in the signal ratio in the repeat runs, not every such curve was filed as active; the % refers to the signal ratio)
Summary of the method: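 Beta-lactamase FRET read-out (CCF4-AM substrate) from ME-180 cells carrying an HRE-driven bla reporter, after 17 hrs compound exposure at 37C/5% CO2. Cells were seeded at 2,000 per well in 0.5% dialyzed FBS medium and preincubated 5 hrs.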

[5] = qHTS assay to identify small molecule agonists of H2AX - cell viability counter screen (AID 1224847; calls by dose curve; note: top concentration of the series differs between compounds; nearly all actives have a fitted effect of over 30% in size)
Summary of the method: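 For this counter screen, overnight-attached CHO-K1 cells received test compounds (15 concentrations, 0.76% DMSO final); 3 hr later at 37C, CellTiter-Glo reagent was added and luminescence recorded after 30 min at room temperature.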

[6] = qHTS RealTime-Glo MT Cell Viability Assay in HepG2 cells - 24 hour (AID 1224867); note: nearly all actives have a fitted effect of over 50% in size
Summary of the method: (§1)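 HepG2 suspension premixed with RealTime-Glo reagents is plated at 600 cells per well and left 5 h at 37 C/5% CO2. Compounds in DMSO then go in, and bioluminescence reflecting viable cell number is recorded over 40 h.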

[7] = qHTS RealTime-Glo MT Cell Viability Assay in HEK293 cells - 32 hour (AID 1224868); note: top concentration of the series differs between compounds; nearly all actives have a fitted effect of over 50% in size
Summary of the method: (§2)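 Reads taken at 0, 8, 16, 24, 32 and 40 h from the same wells. HEK293 cells (600/well) carried RealTime-Glo reagents from seeding, with compound added after a 5 h settle at 37 C.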

[8] = A CellTox Green Cytotoxicity Assay to monitor cytotoxicity in HEK293 cells - 0 hour (AID 1224869); note: nearly all actives have a fitted effect of over 50% in size
Summary of the method: (§3)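 Read-out: fluorescence of a cell-impermeant cyanine dye staining DNA of dead cells, proportional to cytotoxicity. HEK293, 600 cells/well with reagent, compound (23 nL DMSO) added after 5 h; reads at 0, 8, 16, 24, 32, 40 h.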

[9] = qHTS RealTime-Glo MT Cell Viability Assay in HepG2 cells - 40 hour (AID 1224870); note: nearly all actives have a fitted effect of over 50% in size
Summary of the method: (§4)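 HepG2 cells mixed with RealTime-Glo MT reagents (NanoLuc plus cell-permeant prosubstrate) were seeded at 600 cells/well, incubated 5 h at 37 C/5% CO2, then pinned with compounds in DMSO; nonlytic luminescence tracked viability during 40 h treatment.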

[10] = A CellTox Green Cytotoxicity Assay to monitor cytotoxicity in HEK293 cells - 40 hour (AID 1224871); note: nearly all actives have a fitted effect of over 45% in size
Summary of the method: as §3

[11] = qHTS RealTime-Glo MT Cell Viability Assay in HEK293 cells - 16 hour (AID 1224872)
Summary of the method: as §2

[12] = qHTS RealTime-Glo MT Cell Viability Assay in HepG2 cells - 8 hour (AID 1224873); note: nearly all actives have a fitted effect of over 55% in size
Summary of the method: as §4

[13] = A CellTox Green Cytotoxicity Assay to monitor cytotoxicity in HEK293 cells - 24 hour (AID 1224875); note: nearly all actives have a fitted effect of over 45% in size
Summary of the method: as §3

[14] = A CellTox Green Cytotoxicity Assay to monitor cytotoxicity in HepG2 cells - 16 hour (AID 1224876); note: nearly all actives have a fitted effect of over 45% in size
Summary of the method: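 HepG2, 600 cells/well premixed w/ CellTox Green; 5 h settle, 37 C/5% CO2; pintool cpd add (DMSO); 37 C, 40 h; fluorescence read at 0, 8, 16, 24, 32, 40 h.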

[15] = qHTS RealTime-Glo MT Cell Viability Assay in HepG2 cells - 32 hour (AID 1224877); note: nearly all actives have a fitted effect of over 55% in size
Summary of the method: as §1

[16] = qHTS RealTime-Glo MT Cell Viability Assay in HEK293 cells - 40 hour (AID 1224874); settings: RealTime-Glo luminescence, active compounds read low; note: nearly all actives have a fitted effect of over 50% in size
Summary of the method: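 Luminescence readout at each listed time point; HEK293, 600 cells/well, RealTime-Glo MT reagent added with cells; compounds pinned (23 nL in DMSO) after 5 h at 37 C; continuous culture at 37 C.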

[17] = qHTS assay to identify small molecule agonists of the estrogen related receptor signaling pathway with the pleiotropic PPARgamma coactivator (PGC) from Tox21 10K library (AID 1224842); note: nearly all actives have a fitted effect of over 15% in size
Summary of the method: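 PGC/ERR reporter cells (NTP line) were seeded 2,000 per well, rested 6 h at 37 C/5% CO2, then pin-dosed with compounds in DMSO for 18 h at 37 C; luciferase read by One-Glo luminescence after 30 min at room temperature.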

[18] = qHTS assay to identify small molecule antagonists of the estrogen related receptor (ERR) signaling pathway from Tox21 library (AID 1224848); note: nearly all actives have a fitted effect of over 50% in size
Summary of the method: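 Tox21 10K compounds in DMSO tested for ERR pathway antagonism in NTP's ERR cell line; 18 h, 37 C exposure; ONE-Glo luminescence.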

[19] = qHTS assay to identify small molecule agonists of the estrogen related receptor (ERR) signaling pathway from Tox21 library (AID 1224849; calls by dose curve; note: nearly all actives have a fitted effect of over 15% in size); settings: ERR reporter cell line, ONE-Glo luciferase, 18 h; at 92.4 µM (top of the series) unless noted
Summary of the method: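 Luminescence readout (ONE-Glo, 30 min RT) after 18 h compound exposure at 37 C of NTP-supplied ERR reporter cells; cells were plated 6 h before compound addition by pin tool.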

Chain of Thyrotropin receptor (Homo sapiens) (P16473 whole entry, looked up): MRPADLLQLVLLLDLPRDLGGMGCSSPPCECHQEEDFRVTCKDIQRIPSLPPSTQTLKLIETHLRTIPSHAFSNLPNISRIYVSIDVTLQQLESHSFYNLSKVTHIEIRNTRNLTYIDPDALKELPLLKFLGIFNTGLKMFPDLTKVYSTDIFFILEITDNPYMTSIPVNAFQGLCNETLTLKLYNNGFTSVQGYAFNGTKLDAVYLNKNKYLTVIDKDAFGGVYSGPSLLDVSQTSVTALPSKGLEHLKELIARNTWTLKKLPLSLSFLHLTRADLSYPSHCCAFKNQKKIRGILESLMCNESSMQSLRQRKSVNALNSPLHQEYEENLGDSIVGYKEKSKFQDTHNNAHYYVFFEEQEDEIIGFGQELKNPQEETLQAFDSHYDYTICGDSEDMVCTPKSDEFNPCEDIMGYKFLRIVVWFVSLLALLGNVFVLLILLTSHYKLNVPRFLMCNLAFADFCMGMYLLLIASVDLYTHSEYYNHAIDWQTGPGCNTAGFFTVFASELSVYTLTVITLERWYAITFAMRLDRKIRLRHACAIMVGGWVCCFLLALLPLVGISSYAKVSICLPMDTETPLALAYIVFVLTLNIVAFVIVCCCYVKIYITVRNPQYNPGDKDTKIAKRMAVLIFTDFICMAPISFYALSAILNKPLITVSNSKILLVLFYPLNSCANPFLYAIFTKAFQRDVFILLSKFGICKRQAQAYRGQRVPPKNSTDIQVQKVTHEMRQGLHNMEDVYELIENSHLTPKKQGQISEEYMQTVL

| Structure (SMILES) | Potency [1] | outcome [2] | outcome [3] | outcome [4] | outcome [5] | outcome [6] | outcome [7] | outcome [8] | outcome [9] | Potency [10] | outcome [11] | outcome [12] | Potency [13] | Potency [14] | outcome [15] | max response [16] [%] | Potency [17] | outcome [18] | activity change, positive = activation [19] [%] |
| --- | --- | --- | --- | --- | --- | --- | --- | --- | --- | --- | --- | --- | --- | --- | --- | --- | --- | --- | --- |
| O=C[C@@H](O)[C@H](O)[C@H](O)CO | inactive | inactive | inactive | inactive | inactive | inactive | inactive | inactive | inactive | inactive | inactive | inactive | inactive | inactive | inactive | – | – | – | – |
| CC(=O)/C=C/C=C1/C2CCC(C2)C1(C)C (stereo unspecified) | 18.8 µM (active) | inactive | inactive | inactive | inactive | inactive | inactive | inactive | inactive | inactive | inactive | inactive | inactive | inactive | inactive | -0.661 | – | – | – |
| CCc1ccc(CC)cc1 | inactive | inactive | inactive | inactive | inactive | inactive | inactive | inactive | inactive | inactive | inactive | inactive | inactive | inactive | inactive | 4.78 | – | – | – |
| Cc1ccccc1OCC(=O)O | – | inactive | inactive | inactive | inactive | inactive | inactive | inactive | inactive | inactive | inactive | inactive | inactive | inactive | inactive | 3.48 | inactive | inactive | 0.72 |
| CC(C)C(=O)Nc1cccc(C2CN3CCSC3=N2)c1 (stereo unspecified) | inactive | inactive | inactive | inactive | inactive | inactive | inactive | inactive | inactive | inactive | inactive | inactive | inactive | inactive | inactive | 0.0338 | – | – | – |
| CCCCCCCCC1CO1 (stereo unspecified) | inactive | inactive | inactive | inactive | inactive | inactive | inactive | inactive | inactive | inactive | inactive | inactive | inactive | inactive | inactive | -0.591 | – | – | – |
| CCCCC(O)/C=C(C)/C=C/C=C/C(=O)N1CCCC1=O (stereo unspecified) | inactive | inactive | inactive | inactive | inactive | inactive | inactive | inactive | inactive | inactive | inactive | inactive | inactive | inactive | inactive | 2.14 | – | – | – |
| Clc1cc(Cl)c(Cl)c(Cl)c1Cl | inactive | inactive | inactive | inactive | inactive | inactive | inactive | inactive | inactive | inactive | inactive | inactive | inactive | inactive | inactive | -0.18 | – | – | – |
| CCCCCC(CC)OC(=O)CCCOc1ccc(Cl)cc1Cl (stereo unspecified) | – | inactive | inactive | – | inactive | inactive | inactive | inactive | inactive | inactive | inactive | – | inactive | inactive | inactive | 2.48 | inactive | inactive | 6.42 |
| Cc1ccccc1C#N | inactive | inactive | inactive | inactive | inactive | inactive | inactive | inactive | inactive | inactive | inactive | inactive | inactive | inactive | inactive | 7.55 | – | – | – |
| N#CC1(N)CCCCC1 | inactive | inactive | inactive | inactive | inactive | inactive | – | inactive | inactive | inactive | inactive | inactive | inactive | inactive | inactive | 6.54 | – | – | – |
| CC(=O)Oc1ccc(C(C)=O)cc1 | inactive | inactive | inactive | inactive | inactive | inactive | inactive | inactive | inactive | – | inactive | inactive | inactive | inactive | inactive | – | – | – | – |
| C=CCN1CCc2nc(N)sc2CC1 | inactive | inactive | inactive | inactive | inactive | inactive | – | inactive | inactive | – | inactive | inactive | inactive | inactive | inactive | 7.02 | – | – | – |
| CCCCNCC | inactive | inactive | inactive | inactive | inactive | inactive | – | inactive | inactive | inactive | inactive | inactive | inactive | inactive | inactive | -1.39 | – | – | – |
| CCCCCCCCS(=O)(=O)O | inactive | inactive | inactive | inactive | inactive | inactive | inactive | – | inactive | inactive | – | inactive | inactive | inactive | inactive | – | – | – | – |
| CC(=O)OC/C=C(/C)CCC=C(C)C | inactive | inactive | inactive | inactive | inactive | inactive | – | inactive | inactive | inactive | – | inactive | inactive | inactive | inactive | -1.6 | – | – | – |
